Unmarked numbers belong to inactive results. Activity calls are given as the source filed them. Unless noted, no stated cut-off is given here; in the data, active means inhibition above about 42%; inactive means the rest.
Key:
[1] = target: Nuclear receptor coactivator 3 (Homo sapiens) (UniProt Q9Y6Q9); assay: NCOA3 GAL4-fusion reporter inhibition – cell-based, luminescence, quadruplicate, confirmation (AID 588792;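 active means mean inhibition over 43.08%, the solvent-only control mean plus 3 SD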;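 further: 0% = DMSO treated cells and 100% = gossypol at 36 µM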); conditions: HEK293 GAL4-SRC3 luciferase reporter, at 3.6 µM, hits give high values
[2] = tested on: transactivating tegument protein VP16 (Human herpesvirus 1), Gal4-VP16 luciferase reporter; assay: repression of VP16-driven luciferase reporter – cell-based, luminescence, high throughput, counter-screen for SRC3 inhibitor project (AID 588794; in the data active means inhibition above about 30%); conditions: mammalian cells, at 3.6 µM, hits give high values
[3] = StAR promoter reporter inhibitors, counter-screen for LRH-1 inverse agonist project, cell-based, luminescence, high throughput (AID 651611; in the data active means inhibition above about 28%); conditions: StAR promoter luciferase reporter counterscreen, at 3.6 µM, hits give high values
[4] = target: Nuclear receptor subfamily 5 group A member 2 (Homo sapiens) (UniProt O00482); assay: NR5A2 activity suppression in reporter cells – cell-based, luminescence, confirmation (AID 651613); conditions: cell-based LRH-1 luciferase reporter, inverse agonism; at 3.6 µM; hits give high values;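 further: HEK293T cells co-transfected with LRH-1 and StAR promoter luciferase reporter; 0% = vehicle wells and 100% = parental cells lacking receptor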
[5] = target: Steroidogenic factor 1 (Homo sapiens) (UniProt Q13285); assay: inverse agonism at SF1 nuclear receptor – cell-based, luminescence, high throughput, counter-screen for LRH-1 inverse agonist project (AID 651614; in the data active means inhibition above about 44%;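 further: cells cotransfected with StAR promoter reporter and SF1 expression vector; 0% = vehicle on cells with receptor and 100% = vehicle on cells lacking receptor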); conditions: cell-based SF1 luciferase reporter, at 3.6 µM, hits give high values
[6] = compounds suppressing VP16-driven luciferase signal – cell-based, luminescence, high throughput, counter-screen for LRH-1 inverse agonist project (AID 651615; in the data active means inhibition above about 33%); conditions: Gal4-VP16 luciferase reporter cells, at 3.6 µM, hits give high values
[7] = tested on: transactivating tegument protein VP16 (Human herpesvirus 1); assay: compounds suppressing VP16-driven luciferase signal – cell-based, luminescence, single concentration, counter-screen for SRC2 inhibitor project (AID 652007; in the data active means inhibition above about 36%); conditions: cell-based VP16 transactivation luciferase reporter, at 8.9 µM, hits give high values
[8] = target: Nuclear receptor coactivator 2 (Homo sapiens) (UniProt Q15596); assay: inhibition of GAL4-SRC2 driven luciferase expression – cell-based, luminescence, HEK293, triplicate, confirmation (AID 652008;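 active means mean inhibition above 46.5%, the solvent-only control mean plus 3 SD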;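 further: 0% = DMSO-treated cells and 100% = Gossypol at 36 µM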); conditions: HEK293 GAL4-SRC2 luciferase reporter, at 8.9 µM, hits give high values
Sequence of Nuclear receptor coactivator 2 (Homo sapiens) (Q15596 whole entry, looked up, the tested form may be a part): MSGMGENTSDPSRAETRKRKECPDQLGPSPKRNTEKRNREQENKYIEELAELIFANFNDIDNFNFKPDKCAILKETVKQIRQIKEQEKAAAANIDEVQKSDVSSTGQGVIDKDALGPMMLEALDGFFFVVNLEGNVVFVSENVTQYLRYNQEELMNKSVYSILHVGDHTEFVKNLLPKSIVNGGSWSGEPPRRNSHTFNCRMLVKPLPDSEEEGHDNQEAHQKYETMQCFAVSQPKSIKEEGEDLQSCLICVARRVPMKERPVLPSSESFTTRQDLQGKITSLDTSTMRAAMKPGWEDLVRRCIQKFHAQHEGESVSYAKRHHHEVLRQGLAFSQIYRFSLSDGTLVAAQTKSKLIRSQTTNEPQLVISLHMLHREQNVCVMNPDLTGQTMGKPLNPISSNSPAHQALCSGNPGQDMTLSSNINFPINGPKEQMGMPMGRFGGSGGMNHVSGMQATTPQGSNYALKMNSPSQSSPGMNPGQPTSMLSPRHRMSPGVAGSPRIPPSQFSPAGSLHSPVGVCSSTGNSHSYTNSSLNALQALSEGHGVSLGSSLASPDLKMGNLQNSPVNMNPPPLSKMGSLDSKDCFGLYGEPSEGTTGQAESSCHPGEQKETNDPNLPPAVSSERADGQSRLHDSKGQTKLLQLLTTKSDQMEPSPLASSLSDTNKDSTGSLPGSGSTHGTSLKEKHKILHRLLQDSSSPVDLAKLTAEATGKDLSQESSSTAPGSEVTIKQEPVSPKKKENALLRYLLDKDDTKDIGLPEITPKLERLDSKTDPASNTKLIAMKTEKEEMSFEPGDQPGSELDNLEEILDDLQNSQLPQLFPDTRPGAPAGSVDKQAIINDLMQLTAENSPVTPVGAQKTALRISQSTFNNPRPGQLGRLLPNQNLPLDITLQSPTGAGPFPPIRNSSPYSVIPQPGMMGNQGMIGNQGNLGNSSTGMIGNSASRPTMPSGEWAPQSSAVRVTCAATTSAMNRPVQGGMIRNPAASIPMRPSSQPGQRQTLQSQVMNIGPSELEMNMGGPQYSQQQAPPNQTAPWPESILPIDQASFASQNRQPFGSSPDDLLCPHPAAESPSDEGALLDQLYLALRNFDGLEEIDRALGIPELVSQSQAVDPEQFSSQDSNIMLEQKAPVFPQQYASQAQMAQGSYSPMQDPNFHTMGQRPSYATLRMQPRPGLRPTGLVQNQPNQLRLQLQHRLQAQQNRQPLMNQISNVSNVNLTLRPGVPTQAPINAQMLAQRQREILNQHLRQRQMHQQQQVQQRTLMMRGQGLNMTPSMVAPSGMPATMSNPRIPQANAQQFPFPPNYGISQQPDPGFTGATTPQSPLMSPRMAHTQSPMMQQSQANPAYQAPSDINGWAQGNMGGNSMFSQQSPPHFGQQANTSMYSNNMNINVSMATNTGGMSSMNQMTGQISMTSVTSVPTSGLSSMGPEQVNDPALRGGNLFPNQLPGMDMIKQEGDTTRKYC

Sequence of Nuclear receptor coactivator 3 (Homo sapiens) (Q9Y6Q9 whole entry, looked up, the tested form may be a part): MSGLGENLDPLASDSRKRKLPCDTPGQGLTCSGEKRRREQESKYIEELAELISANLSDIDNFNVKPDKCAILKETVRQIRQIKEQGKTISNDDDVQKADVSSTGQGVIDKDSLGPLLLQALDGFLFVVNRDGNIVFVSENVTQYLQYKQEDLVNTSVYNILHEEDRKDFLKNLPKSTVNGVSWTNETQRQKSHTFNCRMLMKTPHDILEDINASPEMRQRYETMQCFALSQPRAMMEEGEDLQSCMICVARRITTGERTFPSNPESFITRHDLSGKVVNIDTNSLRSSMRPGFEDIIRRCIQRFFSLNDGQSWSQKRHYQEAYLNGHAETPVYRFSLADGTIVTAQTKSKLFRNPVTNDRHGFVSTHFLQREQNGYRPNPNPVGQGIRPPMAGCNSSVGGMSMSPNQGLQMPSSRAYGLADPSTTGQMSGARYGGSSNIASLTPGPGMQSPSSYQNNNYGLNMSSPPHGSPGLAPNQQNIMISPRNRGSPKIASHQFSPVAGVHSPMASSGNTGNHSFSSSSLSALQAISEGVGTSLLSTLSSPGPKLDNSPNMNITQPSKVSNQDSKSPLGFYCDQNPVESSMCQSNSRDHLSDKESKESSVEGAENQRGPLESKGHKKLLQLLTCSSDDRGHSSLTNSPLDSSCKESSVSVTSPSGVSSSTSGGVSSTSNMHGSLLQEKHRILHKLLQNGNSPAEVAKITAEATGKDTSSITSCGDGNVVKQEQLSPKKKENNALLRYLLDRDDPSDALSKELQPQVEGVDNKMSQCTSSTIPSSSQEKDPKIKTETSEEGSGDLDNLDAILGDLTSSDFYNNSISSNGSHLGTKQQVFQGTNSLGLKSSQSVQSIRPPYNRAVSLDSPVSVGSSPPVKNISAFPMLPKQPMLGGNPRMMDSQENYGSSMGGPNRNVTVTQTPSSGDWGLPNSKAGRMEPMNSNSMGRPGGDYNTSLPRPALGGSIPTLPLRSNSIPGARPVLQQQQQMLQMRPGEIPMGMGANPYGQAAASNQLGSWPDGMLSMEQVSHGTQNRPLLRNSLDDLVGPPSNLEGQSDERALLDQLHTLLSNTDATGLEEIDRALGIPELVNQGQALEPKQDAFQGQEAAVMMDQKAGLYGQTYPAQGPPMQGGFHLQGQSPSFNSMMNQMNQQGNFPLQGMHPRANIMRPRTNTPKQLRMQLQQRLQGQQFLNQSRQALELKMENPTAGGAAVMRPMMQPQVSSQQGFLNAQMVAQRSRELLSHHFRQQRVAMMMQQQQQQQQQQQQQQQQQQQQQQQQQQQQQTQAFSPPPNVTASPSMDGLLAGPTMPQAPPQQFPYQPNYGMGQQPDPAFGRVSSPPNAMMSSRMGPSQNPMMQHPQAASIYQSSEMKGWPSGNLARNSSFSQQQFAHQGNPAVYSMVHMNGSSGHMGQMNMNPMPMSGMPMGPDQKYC
Sequence of Steroidogenic factor 1 (Homo sapiens) (Q13285 whole entry, looked up, the tested form may be a part): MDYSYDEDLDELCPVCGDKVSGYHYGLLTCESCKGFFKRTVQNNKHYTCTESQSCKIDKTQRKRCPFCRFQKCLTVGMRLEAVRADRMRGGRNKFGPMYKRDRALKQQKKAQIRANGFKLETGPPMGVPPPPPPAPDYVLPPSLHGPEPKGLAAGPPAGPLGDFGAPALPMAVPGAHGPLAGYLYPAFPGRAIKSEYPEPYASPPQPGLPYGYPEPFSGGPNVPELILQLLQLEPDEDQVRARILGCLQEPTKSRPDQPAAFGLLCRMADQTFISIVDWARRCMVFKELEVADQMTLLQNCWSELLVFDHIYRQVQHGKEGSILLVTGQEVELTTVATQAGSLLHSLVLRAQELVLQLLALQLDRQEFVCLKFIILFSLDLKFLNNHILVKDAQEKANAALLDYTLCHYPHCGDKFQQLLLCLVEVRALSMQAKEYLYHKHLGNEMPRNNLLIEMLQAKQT
Sequence of Nuclear receptor subfamily 5 group A member 2 (Homo sapiens) (O00482 whole entry, looked up): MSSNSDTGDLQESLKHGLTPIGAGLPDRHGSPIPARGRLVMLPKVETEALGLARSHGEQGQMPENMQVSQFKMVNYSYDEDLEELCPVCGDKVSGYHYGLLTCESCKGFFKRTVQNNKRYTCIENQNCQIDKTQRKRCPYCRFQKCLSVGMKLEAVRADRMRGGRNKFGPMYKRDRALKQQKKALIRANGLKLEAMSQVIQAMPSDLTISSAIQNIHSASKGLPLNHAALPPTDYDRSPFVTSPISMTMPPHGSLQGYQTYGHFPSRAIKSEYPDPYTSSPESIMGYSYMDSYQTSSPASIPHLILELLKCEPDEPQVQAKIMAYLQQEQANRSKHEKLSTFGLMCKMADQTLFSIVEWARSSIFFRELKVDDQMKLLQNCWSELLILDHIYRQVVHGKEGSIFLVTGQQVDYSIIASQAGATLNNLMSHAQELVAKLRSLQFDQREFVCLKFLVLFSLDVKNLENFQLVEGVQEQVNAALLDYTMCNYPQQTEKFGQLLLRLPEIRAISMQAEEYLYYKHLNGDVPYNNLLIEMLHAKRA

Structure (SMILES)	inhibition [1]	inhibition [2]	inhibition [3]	inhibition [4]	inhibition [5]	inhibition [6]	inhibition [7]	inhibition [8]
CN1/C(=C\C(=O)C[n+]2ccc3ccccc3c2)C(C)(C)c2ccccc21	24.8%	50.2% (active)	35.9% (active)	89.6% (active)	77.6% (active)	66.7% (active)		
S=C(NCCCc1cnc[nH]1)NCCCN(Cc1ccc(Cl)cc1)c1ccc(Br)cn1	83.9% (active)	57.4% (active)	91.2% (active)	102% (active)	96.4% (active)	82.4% (active)	-0.33%	51.4% (active)
Brc1ccc(C2=Nn3c(nnc3-c3n[nH]c4c3CCC4)SC2)cc1	26%	-11.4%	50.6% (active)	49% (active)	51% (active)	-33.2%		
COc1ccc(OC)c(NC(=O)c2nnn(Cc3ccccc3C)c2N)c1	4.83%	29.9% (active)	20.2%	44.5% (active)	52.9% (active)	57.3% (active)		
CC(C)N(c1ccccc1)c1ccc(NC(=O)CCl)cc1	29.3%	-9.17%	32.8% (active)	72.4% (active)	60.9% (active)	-7.77%	17.1%	33.1%
c1ccc(CNc2nc(-c3ccccn3)nc3ccccc23)cc1	21.8%	29.9% (active)	68.7% (active)	76.8% (active)	84.3% (active)	66.5% (active)		
C#CC(=O)N(c1ccc(OC)c(OC)c1)C(C(=O)NC1CCCC1)c1cccs1 (stereo unspecified)	25.2%	-2.4%	17.7%	57.3% (active)	35.4%	10.9%		

From PubChem BioAssay
